# HepG2 tox = qHTS for Inhibitors of TGF-b: Cytotox Counterscreen. 410,000 compounds, 0.76% hits. HepG2 CAGA-GFP viability, ATP luminescence, 18 h. Potency, µM (highest dose often 46.1 µM), inactives show at the top dose activity change, negative = cytotoxicity, hits mostly cytotoxic
#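 HepG2 CAGA-GFP cells (1000/well, DMEM with 1% FBS) received compound, then TGF-beta at 500 pg/mL final, and were incubated 18 hours at 37 degrees C. Viability was read by CellTiter-Glo luminescence. Media-only wells were set as complete cell-killing and DMSO as no toxicity.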
# Gal4-VP16 FLuc = VP16 counterscreen qHTS for inhibitors of ROR gamma transcriptional activity; Drosophila S2 Gal4-VP16 UAS-luciferase, luminescence, 20 h; Potency, µM (top dose mostly 53.6 µM), for inactives: top-dose activity, negative = inhibition, most hits filed as inhibitors; 310,000 compounds, 3.5% hits;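 also: Gal4-VP16 expression switched on by copper sulfate through the metallothionein promoter; % is scaled to controls: 0 for no effect and ±100 for the full control effect; nearly all actives have a fitted effect of over 50% in size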
# TGFb SMAD3 inh = qHTS for Inhibitors of TGF-b | HepG2 CAGA-GFP TGF-b/SMAD3 reporter, GFP fluorescence, 18 h; TGF-beta stimulated, 500 pg/mL final | Potency, µM (titrated, usually from 46.1 µM), for inactives: at the top dose activity, negative = inhibition, actives largely listed as inhibitors | 410,000 compounds, 1.2% hits | AID 588855, 2011; also: % is scaled to controls: 0 for no effect and ±100 for the full control effect; nearly all actives have a fitted effect of over 65% in size
#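 Using HEPG2 CAGA-GFP reporter cells at 1000 cells/well, we pinned test compounds, stimulated with recombinant TGF-beta (500 pg/mL final) and measured total well GFP after 18 h.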
# ATXN2 expr inh = Primary qHTS for Inhibitors of ATXN expression. HEK-293 ATXN2-luciferase reporter, luminescence, 24 h. Potency, µM (highest dose often 57 µM), inactives show at the highest dose activity change, negative = inhibition, hits mostly inhibitors. 360,000 compounds, 0.72% hits. AID 1745845, 2022; also: % is scaled to controls: 0 for no effect and ±100 for the full control effect; nearly all actives have a fitted effect of over 55% in size
#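 ATXN2-luciferase reporter cells (luciferase flanked by upstream and downstream ATXN2 gene portions) were treated 24 h at 37 °C with compounds at up to 57 uM. SteadyGlo luminescence gave expression; GF-AFC fluorescence gave viability.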
# ATXN viability = Viability Counterscreen for Primary qHTS for Inhibitors of ATXN expression. S2 cells (HEK-293 line with an ATXN2-luciferase reporter) viability, CellTiter-Fluor protease fluorescence, 24 h. Potency, µM (doses to about 56.7 µM), most hits filed as cytotoxic. 400,000 compounds, 0.49% hits; also: nearly all actives have a fitted effect of over 40% in size
# RORg inh = qHTS for inhibitors of ROR gamma transcriptional activity; Nuclear receptor ROR-gamma (Mus musculus), P51450; Drosophila S2 Gal4-RORgamma UAS-luciferase reporter, 20 h; Potency, µM (top dose mostly 53.6 µM), inactives show at the highest dose activity change, negative = inhibition, actives largely listed as inhibitors; 310,000 compounds, 5.4% hits; AID 2551, 2010; also: % is scaled to controls: 0 for no effect and ±100 for the full control effect; nearly all actives have a fitted effect of over 60% in size
# Target sequence (P51450 whole entry, looked up, the tested form may be a part): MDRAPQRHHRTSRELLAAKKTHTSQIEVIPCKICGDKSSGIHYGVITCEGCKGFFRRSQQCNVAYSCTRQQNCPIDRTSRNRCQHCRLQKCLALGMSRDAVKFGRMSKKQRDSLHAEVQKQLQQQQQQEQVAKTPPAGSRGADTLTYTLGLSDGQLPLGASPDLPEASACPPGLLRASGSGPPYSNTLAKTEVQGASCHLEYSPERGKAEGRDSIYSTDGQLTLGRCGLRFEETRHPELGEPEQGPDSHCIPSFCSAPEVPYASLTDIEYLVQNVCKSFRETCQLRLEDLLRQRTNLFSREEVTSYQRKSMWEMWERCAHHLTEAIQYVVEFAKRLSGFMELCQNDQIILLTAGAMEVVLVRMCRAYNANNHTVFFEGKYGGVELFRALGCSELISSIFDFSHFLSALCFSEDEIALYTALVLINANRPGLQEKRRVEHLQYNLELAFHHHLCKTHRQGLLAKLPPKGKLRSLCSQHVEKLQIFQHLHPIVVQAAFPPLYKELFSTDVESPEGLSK
#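 Compounds are pin-transferred onto Drosophila Schneider cells expressing a copper-inducible Gal4–ROR gamma transactivation domain fusion. After 1 hr, copper sulfate is added to 700 uM final; luciferase is read 20 hr later.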
# Active calls of the source: *; i = inactive; ? = inconclusive; . = not tested or not shown. In the library only some 6.1% were active in any assay of this set; here they are far more common. Calls follow the shape of the dose curve; as a rule, active = well fitted curve in the direction sought with a large enough effect; inconclusive = small, poorly fitted or top-dose-only effect, or another doubt; inactive = no such curve, though single readings can be large; an effect the other way counts as inactive or inconclusive. Potency is read from the fitted curve at half-maximal effect.
SMILES,HepG2 tox,Gal4-VP16 FLuc,TGFb SMAD3 inh,ATXN2 expr inh,ATXN viability,RORg inh
CCn1c(COc2cccc(C)c2)nnc1SCC(=O)CC(=O)Nc1ccccc1OC,-19.3%,?,-20.0%,-0.4%,i,10µM*
CCc1ccccc1NC(=O)C1CCN(c2nc3ccccc3[nH]2)CC1,6.8%,.,12.0%,.,.,.
CCCCC(=O)NC(=S)Nc1ccc(S(=O)(=O)N2CCCC2)cc1,0.4%,-19.7%,-10.0%,3.8%,i,12.6µM*
CCOc1ccc(CNC(=O)C2CCCN(c3nn4cc(-c5ccc(OC)cc5)nc4s3)C2)cc1 (centres undefined),-15.2%,.,0.0%,.,.,.
COc1ccc(C(=O)CSc2nc(-c3ccccn3)nc(C)c2Cl)cc1,-10.5%,?,-18.2%,-8.5%,i,2.82µM*
C=CCOc1c(Cl)cc(CNn2cn[nH]c2=S)cc1OC,8.3%,?,0.6%,.,?,8.91µM*
CC(=O)Nc1nc2cc3c(cc2s1)OCO3,-10.5%,-0.5%,4.8%,8.2%,i,22.0%
COc1ccc(C(=O)Nc2cc([N+](=O)[O-])ccc2N2CCCC2)cc1,-1.0%,9.3%,-0.3%,-0.2%,i,-3.9%
Cc1ccccc1OCc1nnc(SCc2cc(=O)c3ccc(C)c(C)c3[nH]2)n1C,1.7%,.,-1.0%,2.9%,i,.
COc1cccc2sc(NN)nc12,-12.7%,22.4µM*,-9.4%,-19.9%,i,12.6µM*
Cc1c(Cl)cccc1NC(=S)NCCC(C)C,-57.8%,6.31µM*,-11.0%,-5.2%,i,4.47µM*
O=C(CCN1CCc2ccccc2C(c2ccccc2)C1)c1ccc2c(c1)OCCO2 (centres undefined),-110.3%,3.55µM*,?,?,i,4.47µM*
CCCCC1(Cc2cccc([N+](=O)[O-])c2)C(=O)N(c2ccccc2)N(c2ccccc2)C1=O,5.5%,?,-16.8%,?,?,17.8µM*
CCOc1cc(CNc2ccc(O)cc2)ccc1OCc1ccc(Cl)cc1,-101.7%,.,12.6µM*,-7.8%,?,.
COc1cccc(C(=O)NCC2OCCc3ccccc32)c1 (centres undefined),-16.9%,.,1.9%,8.5%,i,.
CCCc1ccc(-c2ccc(F)c(N)c2)nc1,-16.7%,?,?,?,i,4.47µM*
O=C(Cn1c(=O)c2cccn2c2ccc(F)cc21)NCc1cccc(Cl)c1,-11.4%,.,0.0%,.,.,.
CCC1=NN(C(=O)c2cccc([N+](=O)[O-])c2)C(O)(c2ccc(C)cc2)C1 (centres undefined),-74.0%,5.62µM*,?,-37.3%,?,5.01µM*
COc1cc(-c2nc(-c3ccc(NC(=O)c4ccc5c(c4)OCO5)cc3)no2)cc(OC)c1OC,-56.8%,?,?,?,31.6µM*,25.8%
CC(/C=N/n1c(-c2ccncc2)n[nH]c1=S)=C\c1ccco1,-6.0%,4.6%,-10.3%,.,i,-39.6%
CCOC(=O)c1c(C)[nH]c(C(=O)N/N=C/c2cc([N+](=O)[O-])ccc2O)c1C,-13.4%,?,-21.3%,?,?,2.24µM*
Cc1ccc(F)c(C2C3C=CCCC3(C)C(=O)N2Cc2ccccc2)c1 (centres undefined),-5.8%,31.6µM*,?,.,.,?
CC(C)Oc1ccc(CNC(=O)CCCn2c(=O)c3cccn3c3ccccc32)cc1,-23.5%,.,0.0%,.,.,.
COc1cnc(-c2ccccn2)nc1Sc1c(Cl)cccc1Cl,-39.7%,10µM*,-6.1%,?,?,3.16µM*
Cc1ccsc1/C=C1\CCc2ccccc2C1=O,-58.4%,11.2µM*,-3.0%,86.1%,i,?
SMILES,HepG2 tox,Gal4-VP16 FLuc,TGFb SMAD3 inh,ATXN2 expr inh,ATXN viability,RORg inh
Cc1ncc2c(c1CNC(=O)c1ccccc1F)CCN(C(=O)c1ccccc1-n1cccn1)C2,.,.,.,.,i,.
CC(C)(C)c1ccc(S(=O)(=O)N2CCC(O)(c3ccc(Cl)cc3)CC2)cc1,-43.9%,?,12.6µM*,.,?,24.4%
CCn1c(=O)cc(SCC(=O)NCCc2cccc(C)c2)c2ccccc21,-28.9%,.,-16.9%,-3.8%,i,.
Cc1ccccc1CN1[C@H](C)[C@H](c2ccccc2)OCCS1(=O)=O,-6.3%,.,?,.,.,.
CCCn1c(NC(=O)C2CCN(C(=O)c3ccccc3C)CC2)nc2ccccc21,-25.8%,.,-27.4%,-18.2%,i,.
O=C(O)c1ccc(-c2cc3cccnc3c(-c3ccc4nonc4c3)n2)cc1,.,.,.,-23.8%,.,.
Cc1ccc2oc3c(c(=O)c2c1)C(c1ccccc1F)N(CCCN1CCOCC1)C3=O (centres undefined),0.0%,.,-25.9%,13.8%,i,.
CCC(C)n1c(S(=O)(=O)O)nc2ccccc21 (centres undefined),-7.4%,2.2%,0.0%,-2.0%,i,3.1%
CC(=O)c1cccc(-c2csc3ncnc(Sc4nnnn4C)c23)c1,-88.9%,.,6.31µM*,6.31µM*,7.94µM*,.
CC(C)c1ccc(CN2CCC3(CCC(CNC(=O)c4ccn(C)n4)O3)CC2)cc1 (centres undefined),.,.,.,.,i,.
O=C(Cn1cc(SCc2cccc(C(F)(F)F)c2)c2ccccc21)N1CCCCCC1,-14.3%,.,?,.,.,.
COc1cc(CNC(=O)c2ccc3nc(Cc4ccccc4)oc3c2)cc(OC)c1OC,-41.3%,.,?,?,?,.
C/C(=N/Nc1nc(-c2ccccc2F)nc2ccccc12)c1ccccc1O,-102.1%,7.94µM*,12.6µM*,.,i,3.16µM*
N#CC(C#N)=C1C=CC=CN1/C(=C\c1ccco1)C(=O)c1ccc(Br)cc1,12.6µM*,1.26µM*,3.16µM*,17.8µM*,?,3.55µM*
Clc1cccc(N/N=C/c2ccc(N3CCOCC3)cc2)c1,-3.9%,18.4%,11.1%,17.0%,?,28.5%
COc1ccccc1C(=O)Nc1nnc(-c2ccc3c(c2)CCCC3)o1,-55.9%,3.98µM*,?,4.8%,i,0.4%
